Experimental data reported in PubChem BioAssay AID1445 (SRMLSC, 2008).
The whole screen tested about 220,000 compounds, of which about 910 (0.41%) were called active. The sample holds actives, similar compounds and a random draw of the others, so the mix is not that of the screen. Entries with a potency or affinity are not part of this list. A number with no mark means an inactive call.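 The calls were made as follows: active = primary inhibition above the hit cutoff, then over 50% inhibition at one or more dose response concentrations (cut at about 23% in these data, passing the limit was not always enough); inconclusive = conflicting primary data, or primary hits not chosen for dose response; inactive = low primary inhibition, or under 50% at every dose.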

Target: Aminopeptidase N (Plasmodium falciparum (isolate 3D7)) (UniProt O96935)
Sequence (O96935 whole entry, looked up): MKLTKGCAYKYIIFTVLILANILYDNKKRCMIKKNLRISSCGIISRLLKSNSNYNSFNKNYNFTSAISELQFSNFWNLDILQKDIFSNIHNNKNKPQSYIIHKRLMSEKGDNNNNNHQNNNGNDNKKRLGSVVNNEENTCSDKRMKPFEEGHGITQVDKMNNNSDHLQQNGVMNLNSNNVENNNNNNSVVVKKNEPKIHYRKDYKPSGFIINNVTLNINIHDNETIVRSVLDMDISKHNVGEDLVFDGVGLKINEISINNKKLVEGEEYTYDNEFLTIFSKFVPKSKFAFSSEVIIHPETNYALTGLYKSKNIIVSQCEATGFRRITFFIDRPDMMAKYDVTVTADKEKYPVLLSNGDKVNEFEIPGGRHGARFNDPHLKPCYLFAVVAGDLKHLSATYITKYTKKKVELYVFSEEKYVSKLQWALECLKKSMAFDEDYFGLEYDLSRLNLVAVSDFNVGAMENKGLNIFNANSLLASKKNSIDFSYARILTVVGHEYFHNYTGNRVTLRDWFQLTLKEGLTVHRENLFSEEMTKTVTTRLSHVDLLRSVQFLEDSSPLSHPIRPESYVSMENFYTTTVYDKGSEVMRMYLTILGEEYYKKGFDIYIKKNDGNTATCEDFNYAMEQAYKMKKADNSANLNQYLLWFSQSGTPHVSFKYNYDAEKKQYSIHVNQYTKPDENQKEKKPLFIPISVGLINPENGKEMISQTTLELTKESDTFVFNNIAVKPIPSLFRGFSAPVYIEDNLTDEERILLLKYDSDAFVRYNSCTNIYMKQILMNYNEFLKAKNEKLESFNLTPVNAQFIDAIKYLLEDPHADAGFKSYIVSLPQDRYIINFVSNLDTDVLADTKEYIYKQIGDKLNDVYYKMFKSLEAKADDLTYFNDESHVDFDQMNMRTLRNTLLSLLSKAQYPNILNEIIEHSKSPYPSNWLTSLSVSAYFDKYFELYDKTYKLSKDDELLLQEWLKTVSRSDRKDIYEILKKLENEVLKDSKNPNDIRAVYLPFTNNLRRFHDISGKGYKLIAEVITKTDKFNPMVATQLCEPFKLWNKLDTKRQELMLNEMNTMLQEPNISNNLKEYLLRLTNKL
Experiment: malaria alanyl aminopeptidase activity blockers – biochemical, fluorogenic H-Leu-NHMec substrate, 1536-well (AID 1445);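 also: plate controls were DMSO full reaction for no effect and no enzyme background for full effect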
Conditions: recombinant M1AAP, H-Leu-NHMec fluorogenic kinetic assay; at 30 µM, hits give high values unless noted

First: Cc1ncc(CO)c(/C=N/NC(=S)Nc2ccc(C(C)C)cc2)c1O
Second: O=C(COc1cccc2cccnc12)N/N=C/c1ccccc1O
The inhibition of the first is higher: 9.46% for the first, -2.77% for the second.

Going from `Cc1nc2cc(NC(=O)c3ccc(N4C(=O)CCC4=O)cc3)ccc2s1` to `COc1ccc(C(=O)Nc2nc3nccc(-c4ccccc4)n3n2)cc1`, the inhibition rises from -5.53% to 0.22%.

Going from `C=CCOc1ccc(/C=C2\SC(=S)N(N3CCOCC3)C2=O)cc1` to `CCOc1ccc(/C=C2\SC(=S)N(CCC(=O)O)C2=O)cc1`, the inhibition rises from -2.77% to 1.74%.

Compared with `COc1ccc(/C=C2\SC(=S)N(C(Cc3ccccc3)C(=O)O)C2=O)cc1` (stereo unspecified), `Cc1ccc(/C=C2\SC(=S)N(C(Cc3ccccc3)C(=O)O)C2=O)cc1` (stereo unspecified) is higher in inhibition: 4.89% for the first, 14.4% for the second.

Going from `COc1cc(/C=C2/SC(=S)N(c3c(C)n(C)n(-c4ccccc4)c3=O)C2=O)ccc1O` to `CCOc1ccc(/C=C2\SC(=S)N(C(C(=O)O)c3ccccc3)C2=O)cc1OC` (stereo unspecified), the inhibition rises from 11.3% to 14.7%.

First: CCOc1ccc(/C=C2/SC(=S)N(C(C(=O)O)c3ccccc3)C2=O)cc1OCC (stereo unspecified)
Second: COc1cc(/C=C2\SC(=S)N(C(C(=O)O)c3ccccc3)C2=O)cc(OC)c1OC (stereo unspecified)
The inhibition of the first is lower: 12.1% for the first, 18.4% for the second.

First: O=S(=O)(NCC(c1cccnc1)N1CCN(c2ccc(F)cc2)CC1)c1cccs1 (stereo unspecified)
Second: NS(=O)(=O)c1ccc(N2N=C(c3ccc(Br)cc3)CC2c2ccc(F)cc2)cc1 (stereo unspecified)
The inhibition of the first is lower: -1.2% for the first, 5.03% for the second.

Compared with `COc1ccc(CNC(=S)NC(C)CCc2ccccc2)cc1` (stereo unspecified), `COc1ccc(S(=O)(=O)Nc2ccc(O)c3ccccc23)cc1` is higher in inhibition: -0.16% for the first, 5.24% for the second.

First: CSc1cccc(NCc2ccc([N+](=O)[O-])cc2)c1
Second: COCc1nnc(NS(=O)(=O)c2ccc([N+](=O)[O-])cc2)s1
The inhibition of the first is higher: 7.42% for the first, 2.64% for the second.

Compared with `COc1ccc(-c2nn(-c3ccccc3)cc2CNCCN2CCOC2=O)c(F)c1`, `COc1ccc(C2CC(c3ccccc3)=NN2c2ccc(S(N)(=O)=O)cc2)cc1` (stereo unspecified) is higher in inhibition: -5.99% for the first, 22.3% for the second.

Compared with `O=C(N/N=C/c1ccccn1)c1cc(-c2ccccc2)nc2ccccc12`, `O=C1C(C2=NC(c3ccccn3)C3C(=O)N(c4ccccc4)C(=O)C23)=C(O)c2ccccc21` (stereo unspecified) is higher in inhibition: -10.8% for the first, 3.12% for the second.

Compared with `Cn1cnnc1SCC(=O)Nc1ccc2nc(SCc3ccccc3F)sc2c1`, `CCOC(=O)c1c(NC(=O)CSc2ncnc3ccccc23)sc(C)c1C` is higher in inhibition: -0.14% for the first, 1.43% for the second.

First: O=C(O)C(Cc1ccccc1)N1C(=O)/C(=C/c2cccnc2)SC1=S (stereo unspecified)
Second: O=C(O)C(Cc1ccccc1)N1C(=O)/C(=C/c2ccccc2)SC1=S (stereo unspecified)
The inhibition of the first is lower: 5.04% for the first, 18.4% for the second.

Compared with `CC[C@@H]1CC=C[C@H]2[C@H]1C(=O)N(Cc1ccccc1)[C@H]2c1ccc(OC)c(Cl)c1`, `O=C(Cn1cnc2c(nnn2Cc2ccccc2)c1=O)c1ccc(Cl)cc1` is lower in inhibition: 4.5% for the first, 2.57% for the second.

Going from `COc1ccc(C2CC(c3ccccc3)=NN2c2ccc(S(N)(=O)=O)cc2)cc1OC` (stereo unspecified) to `NS(=O)(=O)c1ccc(N2N=C(c3ccccc3)CC2c2ccccc2)cc1` (stereo unspecified), the inhibition falls from 19.9% to 19.1%.

Going from `CC(C)(C)N/C=C(\C#N)S(=O)(=O)c1ccc(Br)cc1` to `Cc1ccc(S(=O)(=O)N(C)C)cc1NC(=O)Nc1ccccc1`, the inhibition rises from -2.81% to 3.2%.

Going from `COc1cc(OC)c2c(-c3ccccc3)cc(=O)oc2c1C(CC(=O)N1CCN(c2ccccc2)CC1)c1ccc2c(c1)OCO2` (stereo unspecified) to `CS(=O)(=O)N(CC(=O)Nc1ccccc1C(=O)N1CCCC1)c1ccc2c(c1)OCO2`, the inhibition falls from 5.15% to 4.85%.

Compared with `C=CCn1c(=O)c2ccccc2n2c(SCC(=O)Nc3sc(C)c(CC)c3C(=O)OCC)nnc12`, `CCOC(=O)c1c(NC(=O)CSc2nnc(-c3ccccc3)n2CC)sc(C(C)=O)c1C` is higher in inhibition: 1.54% for the first, 5.61% for the second.

Compared with `CS(=O)(=O)N(CC(=O)Nc1ccccc1C(=O)N1CCOCC1)c1ccccc1`, `O=C(CSc1nc(O)c(Cc2ccccc2)c(=O)[nH]1)N1CCOCC1` is higher in inhibition: -1.24% for the first, 0.8% for the second.

Compared with `Cc1cc(C(=O)CSc2nnc(C3COc4ccccc4O3)n2C)c(C)n1-c1ccc(F)cc1` (stereo unspecified), `Cn1cccc1Cc1nnc(SCC(=O)NC2CCCCC2)n1-c1ccc(F)cc1` is lower in inhibition: 7.16% for the first, 6.82% for the second.

First: CCCOc1cccc(NC(=O)OC2CCN(C)CC2)c1
Second: COc1cccc(N2C(=O)CC(N3CCN(CCN=CC4=C(O)CC(C)(C)CC4=O)CC3)C2=O)c1 (stereo unspecified)
The inhibition of the first is lower: -1.59% for the first, 5.88% for the second.

Compared with `Cc1ccc(C(=O)Nc2ncc(Cc3ccc(F)cc3)s2)o1`, `CCOc1ccccc1NC(=O)c1ccc(S(=O)(=O)N(C)C)cc1` is lower in inhibition: 3.37% for the first, -1.64% for the second.

Going from `O=[N+]([O-])c1ccc(N/N=C\c2cccnc2)nc1` to `Clc1cnc(N/N=C/c2cccs2)c(Cl)c1`, the inhibition falls from 6.43% to 4.04%.

First: COC(=O)c1c(NC(=O)CSc2ccccc2N)sc(C)c1C
Second: CCCC(=O)c1cn(CC(=O)OC)c2ccccc12
The inhibition of the first is higher: 2.47% for the first, 1.35% for the second.

Compared with `O=c1[nH]c(/C(=N\O)c2ccccc2)no1`, `O=C(O)c1cccc2c1C(=O)c1ccccc1C2=O` is higher in inhibition: 10.2% for the first, 15.9% for the second.

First: Cc1nnc(SCc2ccc(Cl)cc2Cl)[nH]c1=O
Second: Cc1ccc(-c2cc3ncc(C#N)c(N)n3n2)cc1
The inhibition of the first is lower: 4.54% for the first, 6.77% for the second.

Compared with `S=c1[nH]nc(-c2ccc(Br)cc2)n1Cc1ccco1`, `Cc1cccc(-c2cc3nc4c(c(NCc5ccco5)n3n2)CCCC4)c1` is lower in inhibition: 3.64% for the first, -3.49% for the second.

Compared with `CCOc1ccccc1N1CSC2=C(C#N)C(c3c(OC)ccc4ccccc34)CC(=O)N2C1` (stereo unspecified), `COc1ccc2ccccc2c1C1CC(=O)N2CN(C)CSC2=C1C#N` (stereo unspecified) is lower in inhibition: 18.2% for the first, 16% for the second.

Going from `Nc1c(C(=O)O)ccc2c1C(=O)c1ccccc1C2=O` to `O=C1C(C2=NC(C(=O)O)C3C(=O)N(c4ccccc4)C(=O)C23)=C(O)c2ccccc21` (stereo unspecified), the inhibition rises from 4.92% to 10.7%.

Compared with `COc1cc(-c2cc(=O)c3c(O)cc(O)cc3o2)ccc1O`, `O=c1c(-c2c(O)cc(O)c3c(=O)cc(-c4ccc(O)cc4)oc23)c(-c2ccc(O)cc2)oc2cc(O)cc(O)c12` is lower in inhibition: 12.4% for the first, 12% for the second.

First: Cn1c(SCC(=O)Nc2nccs2)nnc1C12CC3CC(CC(C3)C1)C2
Second: C=CCn1c(SCC(=O)C23CC4CC(CC(C4)C2)C3)nc(O)cc1=O
The inhibition of the first is higher: 6.61% for the first, 5.12% for the second.

Going from `O=C(CCC1CCCN(C(=O)c2ccncc2)C1)NCc1ccc(F)c(F)c1` (stereo unspecified) to `COc1ccc(C(=O)N2CCCC(CCC(=O)NCc3ccc(F)c(F)c3)C2)cc1F` (stereo unspecified), the inhibition rises from 1.64% to 3.11%.

Compared with `C=CCn1c(SCC(=O)NC23CC4CC(CC(C4)C2)C3)nc2cc(C(=O)O)ccc2c1=O`, `COc1ccc(C(=O)NCCCN2CCOCC2)cc1S(=O)(=O)N1CCCc2ccccc21` is lower in inhibition: 2.59% for the first, -1.32% for the second.

First: Cc1ccc(S(=O)(=O)NCC(=O)N(CC(=O)NCC2CCCO2)C2CCCC2)cc1 (stereo unspecified)
Second: Cc1cc(C)c(S(=O)(=O)NCC(=O)O)cc1C
The inhibition of the first is higher: 4.45% for the first, -7.15% for the second.

Compared with `O=c1sc(/C=N/Nc2ccccc2)c(Cl)n1Cc1ccccc1`, `Cc1onc(-c2ccccc2)c1NC(=O)Nc1c(-c2ccccc2)noc1C` is higher in inhibition: -3.08% for the first, 5.84% for the second.

Going from `CC(C)c1ccc(N2C=Nc3ccc(C(C)C)cc3C2)cc1` to `N=C1/C(=C\c2ccc(-c3cccc(Cl)c3)o2)C(=O)N=C2SC=C(c3ccccc3)N12`, the inhibition rises from 0.82% to 15.9%.

Going from `CCCCNC(=S)NNC(=O)CCn1cc(C)cn1` to `CCCCN(C)c1c(N2CCC(C(=O)OCC)CC2)c(=O)c1=O`, the inhibition rises from 4.21% to 12.2%.

First: CCOC(=O)Cc1cc(=O)n2[nH]c(C(C)(C)C)cc2n1
Second: CCCn1c(OC)nc2c1c(=O)n(C)c(=O)n2C
The inhibition of the first is higher: 4.13% for the first, 1.88% for the second.

First: CCCOC(=O)CSc1nc(N)c(C#N)c(-c2ccco2)c1C#N
Second: CCCOc1nc2c(c(=O)n(C)c(=O)n2C)n1C
The inhibition of the first is higher: 8.7% for the first, 2.15% for the second.

First: N=C1/C(=C\c2ccc(-c3ccc(C(=O)O)cc3)o2)C(=O)N=C2SC=C(c3ccccc3)N12
Second: N=C1/C(=C\c2ccc(-c3cc(Cl)cc(Cl)c3)o2)C(=O)N=C2SC=C(c3ccccc3)N12
The inhibition of the first is higher: 8.48% for the first, -3.79% for the second.

Going from `CC(C)S(=O)(=O)C1=NSC2=NC(=O)/C(=C\c3ccc(-c4cccc(C(=O)O)c4)o3)C(=N)N21` to `O=C(O)CSc1cc(NS(=O)(=O)c2cccc([N+](=O)[O-])c2)c2ccccc2c1O`, the inhibition rises from 17.7% to 19.8%.

Going from `CC12CCC(C/C1=N\N=C1\NC(=O)/C(=C\c3cccc(Br)c3)S1)C2(C)C` (stereo unspecified) to `O=S(=O)(Nc1cc(Sc2ncn[nH]2)c(O)c2ccccc12)c1ccccc1`, the inhibition rises from 6.04% to 13.5%.

In the case of `Cn1cnc2c(N/N=C/c3cccs3)ncnc21`, the inhibition is reported as 7.29%.

In the case of `CS(=O)(=O)N(CC(=O)Nc1ccccc1C(=O)N1CCOCC1)c1ccc2c(c1)OCO2`, the inhibition is reported as 24.9% (active).
In the case of `COc1ccc2ccccc2c1C1CC(=O)N2CN(C3CCCCC3)CSC2=C1C#N` (stereo unspecified), the inhibition is reported as 28% (active).
With `C=CCn1c(SCC(=O)NC23CC4CC(CC(C4)C2)C3)nc(O)cc1=O` the inhibition was 24.7% (active).
`O=C1C(C2=NC(C(=O)O)C3C(=O)N(c4ccc(Cl)cc4)C(=O)C23)=C(O)c2ccccc21` (stereo unspecified) was tested, and the inhibition was 25.7% (active).
For `CCCOc1nc2c(c(=O)n(C)c(=O)n2C)n1CCC`, the inhibition was 24.2% (active).
`COc1ccc(S(=O)(=O)Nc2cc(Sc3ncn[nH]3)c(O)c3ccccc23)cc1` was tested, and the inhibition was 24.3% (active).
